KCNH2 3.1 block: qHTS for Inhibitors of KCHN2 3.1: Mutant qHTS; U2OS KCNH2 3.1, thallium flux FluxOr; hits give low values; AID 720553, 2013; activity change, % (tested at about 1.8 µM); 340,000 tested, 0.95% active;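 active = maximum activity change below -70%; inconclusive = maximum activity change from -70% to -50%; inactive = maximum activity change above -50%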;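 note: thallium influx rate constant from kinetic fluorescence after stimulation buffer; % is set by controls: 0 for no effect and ±100 for the full control effect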
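Thallium flux read-out: FluxOr dye with Red40 quencher in HBSS/HEPES, 45 min at RT. Rate constants from kinetic reads were normalized to positive and negative DMSO controls. Cells: U2OS virally expressing the 3.1 isoform.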
mIDH1 inhibitor: qHTS for Inhibitors of mutant isocitrate dehydrogenase 1 (IDH1): qHTS; IDH1-R132H enzyme, NADPH consumption, diaphorase/resazurin fluorescence; AID 602179, 2012; Isocitrate dehydrogenase [NADP] cytoplasmic (Homo sapiens), O75874; 390,000 tested, 0.093% active; Potency, µM (titrated, usually from 76.6 µM), inactives show at the highest dose activity change, negative = inhibition, usual class: inhibitors; note: potency is the fitted concentration of half-maximal effect; % is set by controls: 0 for no effect and ±100 for the full control effect; nearly all actives have a fitted effect of over 65% in size
Target sequence (O75874 whole entry R132H, stated change not applied): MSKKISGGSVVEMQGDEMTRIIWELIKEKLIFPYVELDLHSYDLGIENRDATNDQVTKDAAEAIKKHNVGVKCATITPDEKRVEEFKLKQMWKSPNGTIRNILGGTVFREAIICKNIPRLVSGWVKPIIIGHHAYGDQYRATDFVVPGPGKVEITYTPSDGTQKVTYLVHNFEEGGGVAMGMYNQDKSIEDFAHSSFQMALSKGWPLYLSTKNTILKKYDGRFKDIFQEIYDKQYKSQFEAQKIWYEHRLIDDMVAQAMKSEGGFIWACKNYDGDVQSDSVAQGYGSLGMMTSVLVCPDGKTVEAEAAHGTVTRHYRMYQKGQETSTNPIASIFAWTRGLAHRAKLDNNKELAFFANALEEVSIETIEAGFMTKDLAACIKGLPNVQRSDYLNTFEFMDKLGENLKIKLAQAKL
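IDH1-R132H (0.5 ug/mL) preincubated 30 min with compound, then NADPH (0.016 mM) and alpha-KG (2 mM) added; 80 min at RT, pH 7.5. Remaining NADPH coupled via diaphorase/resazurin to fluorescence (540/590 nm); concentration-response curves normalized to no-enzyme control.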
Apoferritin bind: qHTS Assay for Identification of Novel General Anesthetics; Potency, µM (titrated, usually from 77.5 µM), for inactives: at the top dose activity change, negative = displacement, most hits filed as inhibitors; 350,000 tested, 0.074% active; Ferritin light chain (Equus caballus), P02791; apoferritin/1-aminoanthracene competitive binding, fluorescence; note: potency is the fitted concentration of half-maximal effect; % is set by controls: 0 for no effect and ±100 for the full control effect; nearly all actives have a fitted effect of over 20% in size
Target sequence (P02791 2-175 limits assumed): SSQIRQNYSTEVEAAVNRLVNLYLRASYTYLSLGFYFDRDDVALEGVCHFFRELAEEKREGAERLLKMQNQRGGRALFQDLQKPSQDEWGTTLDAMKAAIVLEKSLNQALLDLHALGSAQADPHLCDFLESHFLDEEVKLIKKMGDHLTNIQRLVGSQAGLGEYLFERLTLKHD
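In PBS, apoferritin at 10 uM is loaded with 1-AMA from a 50% saturated solution. After 10 min of compound exposure at ambient temperature, reduced 535 nm fluorescence indicates probe displacement.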
hERG WT inh: qHTS for Inhibitors of KCHN2 3.1: Wildtype qHTS. Voltage-gated inwardly rectifying potassium channel KCNH2 (Homo sapiens), Q12809. U2OS, BacMam KCNH2, thallium flux FluxOr; hits give low values. activity change, % at 1.84 µM. 340,000 tested, 0.37% active. AID 720551, 2013;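 active = maximum activity change below -70%; inconclusive = maximum activity change between -70% and -50%; inactive = maximum activity change above -50%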; note: % is set by controls: 0 for no effect and ±100 for the full control effect
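U2OS cells were transduced with wild-type KCNH2 virus (2.03 x 10^8 / mL) for 4 h at room temperature, then cultured overnight at 37 C. Thallium flux was read with FluxOr dye. Rate constants were normalized to DMSO controls.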
S-ASM inh: Inhibitors of Secretory Acid Sphingomyelinase (S-ASM): qHTS; placental ASM, HMU-PC fluorogenic substrate, 60 min; Sphingomyelin phosphodiesterase (Homo sapiens), P17405; Potency, µM (highest dose often 57.5 µM), for inactives: at the top dose activity change, negative = inhibition, most hits filed as inhibitors; 340,000 tested, 0.006% active; note: potency is the fitted concentration of half-maximal effect
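Human placenta-derived ASM preincubated with compound 10 min at room temperature, then reacted with 9 uM (final) fluorogenic HMU-PC substrate for 60 min at 37 C. Stop solution raises pH to 10; fluorescence read at Ex 386/Em 447 nm.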
Starred values were filed as active, the others as inactive; ? = inconclusive; · = no result given; [ ] = another dose, or the depositor's remark. Most compounds without a hit are left out; they make up all but 1.2% or so of the library. Unless noted, calls come from the whole dose curve; as a rule, active = well fitted inhibition curve with a large enough effect; inconclusive = small, poorly fitted or top-dose-only effect; inactive = no such curve, though single readings can be large or run the other way.

SMILES	KCNH2 3.1 block	mIDH1 inhibitor	Apoferritin bind	hERG WT inh	S-ASM inh
COCCN1Cc2cccc(C(=O)Nc3cccc(-c4nc5ccccc5[nH]4)c3)c2C1=O	-73*	-6%	-9%	26	-24%
O=C(COc1ccccc1)N1CCN(S(=O)(=O)Cc2ccccc2)CC1	-9	-1%	-10%	-269*	3%
COc1ccc(OCc2nnc(SCC(=O)N3CCCc4ccccc43)n2-c2ccc(C)cc2)cc1	-83*	-4%	83%	7	-1%
CCOC(=O)C1(Cc2ccccc2)CCN(C2Cc3ccccc3C2)CC1	-86*	2%	-21%	-3	-2%
CCN1C(=O)[C@H]2[C@@H](c3ccc(C)cc3)N3C(=O)N(c4cccc(Br)c4)C(=O)[C@@]3(C)[C@H]2C1=O	-80*	-10%	·	-12	-10%
CCN(CC)CCOC(=O)CCc1cccc2ccccc12	-7	3%	-7%	-11	-3%
CCCN(CCC)CC(O)CN(c1ccccc1)S(=O)(=O)c1ccc(C)cc1 (centres undefined)	-81*	-6%	-22%	-96*	-1%
OC(COc1ccccc1)CN1CCCC1 (centres undefined)	25	1%	-9%	3	6%
Cc1ccc(O)c(NC2=C(Cl)C(=O)N(Cc3ccccc3)C2=O)c1	-26	0%	22µM*	-8	-15%
Cc1ccn2c(=O)c(C(=O)NCCc3ccccc3)c(O)nc2c1	·	0%	0%	·	·
CCOc1ccc(-n2c(SCC(=O)Nc3cccc(Cl)c3)nc3c(oc4ccccc43)c2=O)cc1	·	-21%	-4%	·	·
CCOC(=O)C1(CCOc2ccccc2)CCN(Cc2ccc(F)c(OC)c2)CC1	?	-9%	-6%	26	2%
COc1ccc(C(CCNCc2ccc(OC(C)C)cc2)c2ccccc2OC)cc1 (centres undefined)	-90*	-2%	-13%	-88*	-11%
COC(=O)c1sc(NC(=O)COc2ccccc2C)nc1C	-7	4%	-3%	-4	-3%
CC(=O)Nc1ccc(Nc2nc(-c3sc(C)nc3C)cs2)cc1	-1	3%	-10%	-3	-1%
CCc1ccc(CNC(=O)c2cnc3sc(N4CCCCC4)nn3c2=O)cc1	·	2%	-5%	·	·
Clc1ccc(C2[C@H]3CN(CC4CCCCC4)[C@H](c4ccccc4)C34CC2(c2ccccc2)C4)cn1 (some centres undefined)	-210*	-10%	4%	8	5%
O=C(c1cc(=O)[nH]c2ccccc12)N1CCN(S(=O)(=O)c2ccc(Cl)cc2)CC1	-9	4%	·	-115*	-2%
Cc1oc(-c2ccc(Cl)cc2)nc1CN1CCC(C(=O)N2CCc3ccccc3C2)CC1	-78*	11%	-6%	?	-9%
O=C1[C@H]2[C@H]3[C@H](O)[C@H](O)C/C(=N/OCc4ccccc4)[C@H]3CC[C@@H]2C(=O)N1c1cccc(Oc2ccccc2)c1	·	·	-13%[15.3 µM]	·	·
Cc1ccc(CN2CCN(Cc3c(C)nn(-c4ccc(F)cc4)c3C)CC2CCO)o1 (centres undefined)	-6	-3%	-5%	4	4%
Cc1cccc(C)c1NC(=O)c1ccccc1C(=O)O	-4	-4%	-2%	8	3%
c1ccc(OCCOCCN2CCN(C(c3ccccc3)c3ccccc3)CC2)cc1	-86*	8%	-10%	-78*	-1%
CCc1ccc(CN2CCC(n3nccc3NC(=O)c3cccc(F)c3)CC2)cc1	-101*	2%	-21%	-110*	0%
Cc1cccc(NC(=O)Cn2c(=O)c3cccn3c3ccccc32)c1C	·	0%	-10%	·	·
SMILES	KCNH2 3.1 block	mIDH1 inhibitor	Apoferritin bind	hERG WT inh	S-ASM inh
CC(Oc1ccc(F)cc1)C(=O)Nc1cccc(-c2nn[nH]n2)c1 (centres undefined)	29	0%	-4%	-86*	13%
Cc1ccc(-c2nnn3c2nc(NCc2ccc4c(c2)OCO4)c2ccccc23)cc1	·	-5%	50%	·	·
c1cncc(CNC2CCCc3ccccc32)c1 (centres undefined)	-99*	1%	-11%	-18	4%
Cc1cc(C)nc(/N=C(\N)N(Cc2ccccc2)Cc2ccccc2)n1	-77*	10%	-18%	1	-3%
COc1ccc(N2CCN(S(=O)(=O)c3ccc4c(c3)CCCN4C(C)=O)CC2)cc1	·	4%	-16%	·	·
COc1ccccc1NS(=O)(=O)c1cc(N/C(=N/S(=O)(=O)c2ccccc2)c2ccc(F)cc2)ccc1Cl	-8	-7%	·	-2	·
COc1cc(CN2CCC(n3nccc3NC(=O)c3ccccc3OC)CC2)ccc1F	-70*	8%	-8%	-106*	2%
OC(COc1ccccc1)CN1CCN(C(c2ccccc2)c2ccccc2)CC1 (centres undefined)	-109*	5%	-18%	-120*	2%
CCOC(=O)C1CCN(C(c2ccccc2OC)c2c(O)cc(C)n(CCOC)c2=O)CC1 (centres undefined)	·	4%	6%	·	·
CCOCCCNC(=O)c1ccc2c(c1)NC(=O)C(CS(=O)(=O)Cc1ccc(F)cc1Cl)N2 (centres undefined)	·	-4%	1%	·	·
Cc1ccccc1N1CCN(CCCN2C(=O)CC(=C(c3ccccc3)c3ccccc3)C2=O)CC1	-46	3%	?	-38	-1%
CCN1CCCC1CN(Cc1cc2ccc(C)cc2[nH]c1=O)C(=S)Nc1ccc(F)cc1 (centres undefined)	-85*	-2%	-14%	-71*	-2%
NC(=O)C1CCN(CC(O)COc2ccc(-c3ccccc3)cc2)CC1 (centres undefined)	-86*	-21%	?	15	0%
CCCCc1nn2c(=O)cc(COC(=O)c3ccc(NC(=O)C4CCCCC4)cc3)nc2s1	·	-16%	-2%	·	·
CCO[C@H]1O[C@@H]([C@H](COCc2ccccc2)OCc2ccccc2)[C@@H](OCc2ccccc2)[C@H]1O	·	·	-9%[29.3 µM]	·	·
O=C(COC(=O)CC1SC(N2CCCC2)=NC1=O)Nc1c(F)c(F)c(F)c(F)c1F (centres undefined)	-74*	0%	·	-5	1%
CC1CC(C)CN(C(=O)COC(=O)/C=C/c2cccc([N+](=O)[O-])c2)C1 (centres undefined)	-109*	0%	·	4	-1%
O=C(O)/C=C/c1cccnc1	-21	1%	0%	-12	3%
COC(=O)c1ccc(CNC(=O)c2ccc(OCC(=O)N3CCOCC3)c(OC)c2)cc1	-193*	5%	·	-152*	2%

From PubChem
